According to PubChem BioAssay (Tox21):
Results filed as inconclusive are left out. The source made the active and inactive calls. Unless noted, calls come from the whole dose curve; as a rule, active = well fitted curve in the direction sought with a large enough effect in the repeat runs; inconclusive = weak or mixed curves; inactive = no such curve, though single readings can be large; an effect the other way counts as inactive or inconclusive.

Key:
[1] = qHTS assay to identify small molecule antagonists of the glucocorticoid receptor (GR) signaling pathway - cell viability counter screen (AID 720693); note: nearly all actives have a fitted effect of over 55% in size
[2] = qHTS assay for identifying genotoxic compounds that show differential cytotoxicity against isogenic chicken DT40 cell lines with known DNA damage response pathways - wild type cell line (AID 743012); note: nearly all actives have a fitted effect of over 60% in size; note: potency is the fitted concentration of half-maximal effect
Summary of the method: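 300 wt DT40 cells/well; cpd (DMSO) pintool-transferred after ~0.5 h at 37 C/5% CO2; 40 h incubation; CellTiter-Glo added, 30 min RT; luminescence read.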

[3] = qHTS assay for identifying genotoxic compounds that show differential cytotoxicity against isogenic chicken DT40 cell lines with known DNA damage response pathways - Rev3 mutant cell line (AID 743014); note: nearly all actives have a fitted effect of over 55% in size; note: potency is the fitted concentration of half-maximal effect
[4] = qHTS assay for identifying genotoxic compounds that show differential cytotoxicity against isogenic chicken DT40 cell lines with known DNA damage response pathways - Rad54/Ku70 mutant cell line (AID 743015); note: nearly all actives have a fitted effect of over 60% in size; note: potency is the fitted concentration of half-maximal effect
[5] = qHTS assay to identify small molecule antagonists of the androgen receptor (AR) signaling pathway - cell viability counter screen (AID 743033; note: nearly all actives have a fitted effect of over 45% in size)
[6] = qHTS assay to identify small molecule antagonists of the androgen receptor (AR) signaling pathway using the MDA cell line - cell viability counter screen (AID 743041; note: nearly all actives have a fitted effect of over 45% in size)
Summary of the method: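 Compound exposure lasted 16 h at 37C in MDA-kb2 AR-luc cells stimulated with R1881. Protease-based CellTiter-Fluor reagent was applied for the final 30 min and fluorescence measured.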

[7] = qHTS assay to identify small molecule antagonists of the thyroid receptor (TR) signaling pathway - cell viability counter screen (AID 743064); note: nearly all actives have a fitted effect of over 50% in size
Summary of the method: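 Rat GH3 pituitary tumor cells stably expressing two TR response elements driving luciferase were plated, rested 4 h, then dosed with library compounds and T3 (1 nM final). After 23.5 h at 37 °C, CellTiter-Fluor was added for 30 min and fluorescence recorded.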

[8] = test system: thyroid hormone receptor (rat, GH3 cells); assay: qHTS assay to identify small molecule agonists of the thyroid receptor (TR) signaling pathway (AID 743066; calls by dose curve)
[9] = target: Estrogen receptor (Homo sapiens) (UniProt P03372); assay: qHTS assay to identify small molecule antagonists of the estrogen receptor alpha (ER-alpha) signaling pathway (AID 743069; active = well fitted curve in the direction sought with a large enough effect in the signal ratio in the repeat runs, not every such curve was filed as active; the % refers to the signal ratio)
Sequence of Estrogen receptor (Homo sapiens) (P03372 whole entry, looked up): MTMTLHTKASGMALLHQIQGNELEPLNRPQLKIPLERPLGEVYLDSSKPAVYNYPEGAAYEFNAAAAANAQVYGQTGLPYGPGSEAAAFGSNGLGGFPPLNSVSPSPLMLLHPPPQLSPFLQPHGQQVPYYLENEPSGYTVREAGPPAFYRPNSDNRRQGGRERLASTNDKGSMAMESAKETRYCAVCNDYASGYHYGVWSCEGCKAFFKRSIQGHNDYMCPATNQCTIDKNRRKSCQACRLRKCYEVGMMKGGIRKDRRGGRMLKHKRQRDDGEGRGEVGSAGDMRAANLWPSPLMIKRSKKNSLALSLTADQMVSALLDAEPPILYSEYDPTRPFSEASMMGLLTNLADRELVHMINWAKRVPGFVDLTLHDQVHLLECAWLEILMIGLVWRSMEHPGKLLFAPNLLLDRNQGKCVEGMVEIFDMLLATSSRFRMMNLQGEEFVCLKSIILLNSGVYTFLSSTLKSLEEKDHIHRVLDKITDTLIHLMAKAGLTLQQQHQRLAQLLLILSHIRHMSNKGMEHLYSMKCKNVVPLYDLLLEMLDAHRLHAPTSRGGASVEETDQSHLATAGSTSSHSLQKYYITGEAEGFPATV
Summary of the method: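 In this cell-based reporter format, GripTite HEK293 cells harbouring ER-alpha-UAS-bla were grown overnight with 2% charcoal-stripped FBS, dosed with DMSO-dissolved compounds, then challenged with 17beta-estradiol. After 18 hr at 37C, beta-lactamase activity was detected by FRET fluorescence.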

[10] = qHTS assay to identify small molecule antagonists of the estrogen receptor alpha (ER-alpha) signaling pathway - cell viability counter screen (AID 743074; calls by dose curve; note: nearly all actives have a fitted effect of over 45% in size)
[11] = target: Estrogen receptor (Homo sapiens) (UniProt P03372); assay: qHTS assay to identify small molecule agonists of the estrogen receptor alpha (ER-alpha) signaling pathway (AID 743075; calls by dose curve)
[12] = target: Estrogen receptor (Homo sapiens) (UniProt P03372); assay: qHTS assay to identify small molecule agonists of the estrogen receptor alpha (ER-alpha) signaling pathway using the BG1 cell line (AID 743079); note: nearly all actives have a fitted effect of over 20% in size
[13] = qHTS assay to identify small molecule antagonists of the estrogen receptor alpha (ER-alpha) signaling pathway using the BG1 cell line (AID 743080; calls by dose curve;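 note: BG1 cells stimulated with 17beta-estradiol alongside compound; nearly all actives have a fitted effect of over 25% in size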; note: potency is the fitted concentration of half-maximal effect)
Summary of the method: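 BG1-Luc-4E2 cells (endogenous full-length ER-alpha, 4xERE luciferase) hormone-starved 5 days in charcoal-stripped FBS, plated 4,000/well for 24 h, then compound plus 17beta-estradiol for 21.5 h at 37 C; ONE-Glo luminescence read.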

[14] = qHTS assay to identify small molecule antagonists of the estrogen receptor alpha (ER-alpha) signaling pathway using the BG1 cell line - cell viability counter screen (AID 743081);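 note: compound given together with 17beta-estradiol as the ER stimulus; series mostly up to about 70 µM; nearly all actives have a fitted effect of over 45% in size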
Aromatase (Homo sapiens) = Aromatase (Homo sapiens) (UniProt P11511); assay: qHTS assay to identify aromatase inhibitors (AID 743083); note: series mostly up to about 70 µM; nearly all actives have a fitted effect of over 55% in size
Sequence of Aromatase (Homo sapiens) (P11511 whole entry, looked up): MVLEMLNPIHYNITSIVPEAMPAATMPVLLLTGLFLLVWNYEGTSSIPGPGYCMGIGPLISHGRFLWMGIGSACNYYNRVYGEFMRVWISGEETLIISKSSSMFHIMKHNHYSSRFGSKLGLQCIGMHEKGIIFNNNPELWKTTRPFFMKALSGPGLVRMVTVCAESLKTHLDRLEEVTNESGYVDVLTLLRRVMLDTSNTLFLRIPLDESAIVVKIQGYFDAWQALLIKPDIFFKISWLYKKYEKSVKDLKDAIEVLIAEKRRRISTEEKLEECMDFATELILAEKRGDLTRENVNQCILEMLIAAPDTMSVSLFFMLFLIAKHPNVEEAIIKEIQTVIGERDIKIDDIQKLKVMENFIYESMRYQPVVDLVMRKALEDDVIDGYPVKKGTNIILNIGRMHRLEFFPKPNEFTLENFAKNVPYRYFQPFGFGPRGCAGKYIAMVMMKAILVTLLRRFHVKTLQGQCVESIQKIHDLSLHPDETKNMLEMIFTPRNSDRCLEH

[15] = qHTS assay to identify small molecule antagonists of the thyroid receptor (TR) signaling pathway (AID 743065); note: series mostly up to about 70 µM; nearly all actives have a fitted effect of over 55% in size
Summary of the method: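 GH3.TRE-Luc rat pituitary cells (two TREs driving luciferase) were dosed with compound, then stimulated with 1 nM T3 (final) for 23.5 h at 37 C. ONE-Glo luminescence was the read-out, with CellTiter-Fluor fluorescence as the cytotoxicity counter-screen.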

[16] = target: Androgen receptor (Homo sapiens) (UniProt P10275); assay: qHTS assay to identify small molecule antagonists of the androgen receptor (AR) signaling pathway (AID 743035; active = well fitted inhibition curve with a large enough effect in the signal ratio in the repeat runs, not every such curve was filed as active; the % refers to the signal ratio)
Sequence of Androgen receptor (Homo sapiens) (P10275 whole entry, looked up): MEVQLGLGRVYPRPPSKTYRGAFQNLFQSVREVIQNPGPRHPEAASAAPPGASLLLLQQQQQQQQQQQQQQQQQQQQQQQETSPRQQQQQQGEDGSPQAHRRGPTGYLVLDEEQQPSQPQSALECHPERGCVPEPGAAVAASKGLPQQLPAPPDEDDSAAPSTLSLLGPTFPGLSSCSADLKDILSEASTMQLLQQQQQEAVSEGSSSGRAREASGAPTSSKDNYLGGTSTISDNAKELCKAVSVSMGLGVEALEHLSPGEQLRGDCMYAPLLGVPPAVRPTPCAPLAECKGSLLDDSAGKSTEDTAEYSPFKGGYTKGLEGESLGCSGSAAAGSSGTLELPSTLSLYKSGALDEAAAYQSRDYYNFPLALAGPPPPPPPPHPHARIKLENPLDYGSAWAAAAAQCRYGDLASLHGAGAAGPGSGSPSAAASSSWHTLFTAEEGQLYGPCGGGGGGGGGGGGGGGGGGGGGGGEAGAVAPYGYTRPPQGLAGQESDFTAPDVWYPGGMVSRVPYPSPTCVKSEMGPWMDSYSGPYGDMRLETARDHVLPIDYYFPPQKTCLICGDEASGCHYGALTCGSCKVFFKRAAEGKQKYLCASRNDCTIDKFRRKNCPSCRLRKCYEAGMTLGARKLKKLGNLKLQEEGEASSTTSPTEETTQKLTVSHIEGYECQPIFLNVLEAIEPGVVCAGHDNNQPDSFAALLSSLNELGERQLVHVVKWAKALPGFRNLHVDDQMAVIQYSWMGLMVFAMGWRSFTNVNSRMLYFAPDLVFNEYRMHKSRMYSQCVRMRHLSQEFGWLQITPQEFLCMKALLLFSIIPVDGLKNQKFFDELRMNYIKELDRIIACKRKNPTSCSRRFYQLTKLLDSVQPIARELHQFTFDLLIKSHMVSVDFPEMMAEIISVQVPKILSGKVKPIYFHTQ
Summary of the method: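 In this cell-based reporter screen, compounds were tested in concentration series against R1881-activated HEK293 cells expressing beta-lactamase under UAS control; after 16 h at 37C, FRET substrate was added and fluorescence read 2 h later.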

[17] = target: Androgen receptor (Homo sapiens) (UniProt P10275); assay: qHTS assay to identify small molecule agonists of the androgen receptor (AR) signaling pathway using the MDA cell line (AID 743040; note: nearly all actives have a fitted effect of over 20% in size)
Summary of the method: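 Testing was done with the MDA-kb2 AR-luc line, a human breast carcinoma stably transfected with MMTV-luciferase containing AR and GR response elements. Cells were exposed 16 h at 37C before ONE-Glo luminescence detection.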

[18] = target: Androgen receptor (Homo sapiens) (UniProt P10275); assay: qHTS assay to identify small molecule antagonists of the androgen receptor (AR) signaling pathway using the MDA cell line (AID 743042; note: nearly all actives have a fitted effect of over 55% in size)
Summary of the method: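 MDA-kb2 breast carcinoma cells carrying MMTV-luciferase (AR/GR responsive) were co-treated with compounds and the agonist R1881 for 16 h at 37C. Inhibition read as ONE-Glo luminescence; CellTiter-Fluor fluorescence measured in parallel for cytotoxicity.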

[19] = target: Androgen receptor (Homo sapiens) (UniProt P10275); assay: qHTS assay to identify small molecule agonists of the androgen receptor (AR) signaling pathway (AID 743036; active = well fitted activation curve with a large enough effect in the signal ratio in the repeat runs, with a control signal flat, not every such curve was filed as active; the % refers to the signal ratio)
Summary of the method: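 Quantitative HTS of the Tox21 10K library in HEK293 cells bearing a stably integrated UAS-controlled beta-lactamase reporter. Compound exposure lasted 16 h at 37C. Reporter activity was detected by FRET substrate fluorescence after 2 h at room temperature.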

Measured: Potency

O=C(CCNNC(=O)c1ccncc1)NCc1ccccc1
not listed: [15] | [16] | [17] | [18] | [19]
inactive: all other assays above

CCCCCCCCC1CCC(=O)O1 (configuration not stated)
not listed: [9] | [10] | [12] | [13] | [16] | [17] | [18] | [19]
inactive: all other assays above

CCN1CCc2nc(N)oc2CC1
not listed: [9] | [15] | [16] | [17] | [18] | [19]
inactive: all other assays above

N[C@@H](COP(=O)(O)O)C(=O)O
inactive: [1] | [2] | [3] | [4] | [5] | [7] | [15] | [8] | [10] | [14] | Aromatase (Homo sapiens)

CCCCCOC(=O)CCC
inactive: [1] | [2] | [3] | [5] | [6] | [7] | [15] | [8] | [10] | [14] | Aromatase (Homo sapiens)

Oc1cn2c(n1)Nc1ccc(Cl)c(Cl)c1C2
not listed: [3] | [19]
inactive: all other assays above

CC1(C)S[C@@H]2[C@H](N=CN3CCCCCC3)C(=O)N2[C@H]1C(=O)O
not listed: [4] | [15] | [16] | [17] | [18] | [19]
inactive: all other assays above

CC(C)c1ccc2cc(C(C)C)ccc2c1
not listed: [4] | [13] | [15] | [19]
inactive: all other assays above

c1ccc2c(c1)ccc1c3ccccc3ccc21
inactive: [1] | [2] | [3] | [5] | [6] | [7] | [15] | [8] | [10] | [14] | Aromatase (Homo sapiens)

C=COCCOCCOCCOC=C
not listed: [4] | [9] | [11] | [12] | [13] | [15] | [19]
inactive: all other assays above

Brc1ccc(-c2ccccc2)cc1
inactive: [1] | [2] | [3] | [5] | [6] | [7] | [15] | [8] | [14]

CCCCCCCCCCCCCC
inactive: [1] | [2] | [3] | [6] | [10] | [14] | Aromatase (Homo sapiens)

CC(S)C(=O)NCC(=O)O (configuration not stated)
not listed: [4] | [9] | [11] | [12] | [13] | [19]
inactive: all other assays above

COc1ccc(S(=O)(=O)N2c3ccc(Cl)cc3[C@@](O)(c3ccccc3Cl)[C@H]2C(=O)N2CCC[C@@H]2C(N)=O)cc1OC
not listed: [4] | [16] | [17] | [18] | [19]
inactive: all other assays above

CN1CCN(CC(=O)N2c3ccccc3C(=O)Nc3cccnc32)CC1
not listed: [5] | [7] | [8] | [15] | [16] | [17] | [18] | [19]
inactive: all other assays above

Cc1ccc(C=O)cc1C
not listed: [6] | [8] | [15] | [16] | [17] | [18] | [19]
inactive: all other assays above

C=C(C)C(=O)OCc1ccccc1
not listed: [4] | [16] | [17] | [18] | [19]
inactive: all other assays above

COc1ccc(Br)c(C)c1
inactive: [1] | [2] | [3] | [4] | [5] | [6] | [8] | [10] | [14] | Aromatase (Homo sapiens)

CC1(CO)CN(c2ccccc2)NC1=O (configuration not stated)
not listed: [4] | [9] | [11] | [12] | [13] | [15] | [19]
inactive: all other assays above

COc1ccc(-c2cc(=O)c3c(O)cc(O[C@@H]4O[C@H](CO[C@@H]5O[C@@H](C)[C@H](O)[C@@H](O)[C@H]5O)[C@@H](O)[C@H](O)[C@H]4O)cc3o2)cc1O
not listed: [4] | [16] | [17] | [18] | [19]
inactive: all other assays above

CCCCCCOc1ccccc1C(N)=O
inactive: [1] | [7] | [8] | [9] | [10] | [11] | [14] | Aromatase (Homo sapiens)
active: [2] 23.7 µM | [3] 21.1 µM | [4] 21.1 µM | [13] 33.5 µM

CC(C)NCC(O)COc1ccc(COCCOC(C)C)cc1 (configuration not stated)
not listed: [4] | Aromatase (Homo sapiens) | [19]
inactive: all other assays above

Nc1ccc(S(=O)(=O)Nc2ccc(Cl)nn2)cc1
not listed: [4] | [19]
inactive: all other assays above

O=C(O)c1cc(Cl)cc([N+](=O)[O-])c1Cl
not listed: [3]
inactive: all other assays above

OCCCCC(O)CO (configuration not stated)
inactive: [1] | [2] | [3] | [5] | [6] | [7] | [10] | [14] | Aromatase (Homo sapiens)

CC(C)CC(C)CC(C)CC(C)COC(=O)c1ccccc1C(=O)OCC(C)CC(C)CC(C)CC(C)C (configuration not stated)
active: [3] 25.3 µM
inactive: [1] | [2] | [5] | [6] | [7] | [15] | [8] | [10] | [14] | Aromatase (Homo sapiens)

O=C(O)Cc1ccc(Cl)cc1Cl
active: [2] 61.1 µM | [3] 27.3 µM
not listed: [4] | [19]
inactive: all other assays above

CC(CC=O)CCCC(C)(C)O (configuration not stated)
not listed: [3] | [19]
inactive: all other assays above

O=C(O)Cc1cn(-c2ccccc2)nc1-c1ccc(Cl)cc1
not listed: [4] | [16] | [17] | [18] | [19]
inactive: all other assays above

CC1=C(C(=O)O)N2C(=O)[C@@H](NC(=O)[C@H](N)c3ccc(O)cc3)[C@H]2SC1
inactive: [1] | [2] | [3] | [4] | [5] | [6] | [10] | [14] | Aromatase (Homo sapiens)

CC(=O)Nc1ccc(S(=O)(=O)Nc2ccc([N+](=O)[O-])cc2)cc1
not listed: [5] | [7] | [14] | [16] | [17] | [18] | [19]
inactive: all other assays above

C[C@@H](Oc1ccc(CNC(=O)c2cccnc2Oc2ccc3c(c2)OCO3)c(F)c1)C(=O)O
not listed: [4] | [15] | [16] | [17] | [18] | [19]
inactive: all other assays above

ClCCCl
not listed: [4] | [7] | [16] | [17] | [18] | [19]
inactive: all other assays above

O=S(=O)(O)CCN1CCN(CCO)CC1
inactive: [1] | [2] | [3] | [5] | [6] | [7] | [15] | [8] | [10] | [14] | Aromatase (Homo sapiens)

C=C(C)C1CCC(C)(O)CC1 (configuration not stated)
not listed: [3] | [19]
inactive: all other assays above

OCCC(F)(F)C(F)(F)C(F)(F)C(F)(F)C(F)(F)C(F)(F)C(F)(F)C(F)(F)F
not listed: [4] | [9] | [16] | [19]
inactive: all other assays above

C[C@H](CCC(=O)O)[C@H]1CC[C@H]2[C@@H]3C(=O)C[C@@H]4CC(=O)CC[C@]4(C)[C@H]3CC(=O)[C@]12C
not listed: [4] | [6] | [7] | [15] | [16] | [17] | [18] | [19]
inactive: all other assays above
